# Measured values as given in paper PMC10726135, “HNF4α isoforms regulate the circadian balance between carbohydrate and lipid metabolism in the liver”.
# Whole data set: some 18,000 sequences, median “log2 normalized intensity” near 0.36, cut for the highest 2% near 7.3. The list comes from a sample in which the highest values are over-represented; it also holds similar and randomly drawn sequences.
# Biological target: T1, HNF4alpha8 (COS-7 nuclear extract) (Homo sapiens, UniProt P41235-5 1-452)
# T1 sequence: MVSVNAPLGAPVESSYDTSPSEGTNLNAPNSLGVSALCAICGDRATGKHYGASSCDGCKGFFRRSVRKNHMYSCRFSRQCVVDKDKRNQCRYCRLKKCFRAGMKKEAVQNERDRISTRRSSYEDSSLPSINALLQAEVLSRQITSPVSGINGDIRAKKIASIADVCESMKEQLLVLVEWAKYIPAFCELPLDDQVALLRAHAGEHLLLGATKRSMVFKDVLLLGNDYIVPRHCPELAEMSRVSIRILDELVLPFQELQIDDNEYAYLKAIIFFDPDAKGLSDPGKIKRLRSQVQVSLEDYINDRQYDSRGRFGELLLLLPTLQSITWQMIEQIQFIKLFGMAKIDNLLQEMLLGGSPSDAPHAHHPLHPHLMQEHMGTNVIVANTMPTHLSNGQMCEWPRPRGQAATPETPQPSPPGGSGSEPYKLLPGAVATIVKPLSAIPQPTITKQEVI
# Test: protein-binding microarray; COS-7 nuclear extract on double-stranded Agilent 4x180k PBM; binding buffer, salt, pH and temperature not given in the material; high values mean tight binding
# Conditions: chain copies: 2; label: 3' end of strand 1 on the slide; dsDNA, one strand shown
# In short: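 Double-stranded oligonucleotides of ~60 nt, representing ~44,000 test sequences in quadruplicate, made up a custom Agilent SurePrint G3 4x180k array. Nuclear extracts from COS-7 cells transiently transfected by CaPO4 with a human HNF4α isoform expression vector were applied, and bound HNF4α was imaged at 2-µm resolution on an Agilent G2565CA scanner. Binding signal refers to the background-corrected, normalized gProcessedSignal output of Agilent software.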
row,Sequence,binding signal [log2 normalized intensity]
1,TTTGTCTGTGTAGACTCATCTGGTGTCATTGCCTAGGGAGATTAGAGTATCGGTCGA,1.95
2,CAGCTGTCGTGTGAATAGCACTGACCAGCTGCCTAGGGAGATTAGAGTATCGGTCGA,0.27
3,CTGTGCTTTGTTTACTTAACCTTTGATCATGCCTAGGGAGATTAGAGTATCGGTCGA,7.84
4,TGACCTTTGTCCTGGCACAACTGGATGGTGGCCTAGGGAGATTAGAGTATCGGTCGA,5.2
5,AGCCCCAACCCACTGTTGCCCCTTCCAAAGGCCTAGGGAGATTAGAGTATCGGTCGA,4.73
6,TGACAACTGAATGTGACCTTTTGGACCACAGCCTAGGGAGATTAGAGTATCGGTCGA,7.4
7,AATACTTGCCTAAGGTCAATGTCCTTTTTCGCCTAGGGAGATTAGAGTATCGGTCGA,4.53
8,TCCTCTTCCCTACCCCCTGGGAGTAACCTGGCCTAGGGAGATTAGAGTATCGGTCGA,3.13
9,AAACGCTGAAGTCTCAAAGTTCACCACTTTGCCTAGGGAGATTAGAGTATCGGTCGA,3.3
10,CCTCCAGGCCCCAGCCACGCCCTCTAACCCGCCTAGGGAGATTAGAGTATCGGTCGA,3.33
11,TGGGTGGGGGAAGTGTGGTCAAGGGTCAGTGCCTAGGGAGATTAGAGTATCGGTCGA,4.76
12,TCCAACCTGTTCTTTTGAGCTGTGGTTAAGGCCTAGGGAGATTAGAGTATCGGTCGA,1.73
13,ATCCCCTCCTGGACTTTGGTCTCATGGGCCGCCTAGGGAGATTAGAGTATCGGTCGA,7.4
14,AAGCACATACTTCTTCCTGTTTGACCTTCGGCCTAGGGAGATTAGAGTATCGGTCGA,5.61
15,TCACAGTGTGGGGCAAATCTGAGGTCAAAGGCCTAGGGAGATTAGAGTATCGGTCGA,2.51
16,ATGCCAGATGACCTTTGCCCTTGACTTTTTGCCTAGGGAGATTAGAGTATCGGTCGA,9.28
17,ACCCACCCACACCTCCCCTTTGTTTAACTTGCCTAGGGAGATTAGAGTATCGGTCGA,2.79
18,TTGCAGACCTTGGTCAAAGTGACACATTCCGCCTAGGGAGATTAGAGTATCGGTCGA,0.772
19,TTATCTTACATGCCTTATCTGGTTCAAAGGGCCTAGGGAGATTAGAGTATCGGTCGA,3.33
20,AGCTGGACTTTGAACTTCATGTGTGGTGCAGCCTAGGGAGATTAGAGTATCGGTCGA,6.95
21,ATCACATTCTAATCCTCTGGTCTTTGCCCCGCCTAGGGAGATTAGAGTATCGGTCGA,5
22,TCACCTCGCTCCCCTCCTGTCAGTTTATTTGCCTAGGGAGATTAGAGTATCGGTCGA,2.3
23,GAGGTTCCTGGAACTCTGACCTTTGCCCCCGCCTAGGGAGATTAGAGTATCGGTCGA,10.3
24,AGGGATTTCAGTGCCCTCATAAGAGACTTTGCCTAGGGAGATTAGAGTATCGGTCGA,2.22

row,Sequence,binding signal [log2 normalized intensity]
1,ACTGAATGTGACCTTTTGGACCACAGAGTGGCCTAGGGAGATTAGAGTATCGGTCGA,5.97
2,GGAGGAGACTTTGACCTCTGCTAGGTTTGGGCCTAGGGAGATTAGAGTATCGGTCGA,5.5
3,AGTCCTGACCTTGGACTCTGCCCTTGGCCTGCCTAGGGAGATTAGAGTATCGGTCGA,6.67
4,ATGCCCCATGGTAAGAACTACAGTTGACCTGCCTAGGGAGATTAGAGTATCGGTCGA,4.71
5,AAAGTCCAACACAGAAGCCTTTTGTTCTTTGCCTAGGGAGATTAGAGTATCGGTCGA,2.15
6,GTGAGTGTGTTGGCAAGAGATCTGCAGGGTGCCTAGGGAGATTAGAGTATCGGTCGA,1.02
7,TGGGCCAAAGGTCATACCTGTCTAGGTGGAGCCTAGGGAGATTAGAGTATCGGTCGA,4.74
8,TTGTTTACTCATGTGGTCCTAAGACTAACCGCCTAGGGAGATTAGAGTATCGGTCGA,0.432
9,TCCTGGAACTCTGACCTTTGCCCCCAGCCTGCCTAGGGAGATTAGAGTATCGGTCGA,10.1
10,TCCTTTTGACCACAGTTATCTCCCCAGCTTGCCTAGGGAGATTAGAGTATCGGTCGA,2.38
11,TAGGTATGCCCCATGGTAAGAACTACAGTTGCCTAGGGAGATTAGAGTATCGGTCGA,1.21
12,CTAAGCAGCGAAGCTGTGTCAGGCATTGTAGCCTAGGGAGATTAGAGTATCGGTCGA,-0.633
13,GTTCTCTGGGCTTTTTGATCTTGTCACATTGCCTAGGGAGATTAGAGTATCGGTCGA,1.99
14,TTAACCTCTATTGACCTTCTTATTTGGAGAGCCTAGGGAGATTAGAGTATCGGTCGA,2.41
15,AGTCTAACTTTGGACTTTTATGTTAAGATCGCCTAGGGAGATTAGAGTATCGGTCGA,2.93
16,CCCCCTGTGATTACTTCCACTCTTGCAGATGCCTAGGGAGATTAGAGTATCGGTCGA,0.911
17,AATGTGTGTTCTGCTGCCATTGGATGGAATGCCTAGGGAGATTAGAGTATCGGTCGA,1.51
18,AAACATCAAGGAAGAGAACTCCCTATCCCCGCCTAGGGAGATTAGAGTATCGGTCGA,1.36
19,CTGCCCTTCTGACCTCCCAGGGATACTGTGGCCTAGGGAGATTAGAGTATCGGTCGA,2.99
20,GGGAAGCTGTGTGAAGTGACTTGCCCTGTTGCCTAGGGAGATTAGAGTATCGGTCGA,2.3
21,GGCGCCGCTCTGAGTGACCTTTCACCCGCGGCCTAGGGAGATTAGAGTATCGGTCGA,7.77
22,GCCACATCCCCCACACCGAGATAGTAGAGAGCCTAGGGAGATTAGAGTATCGGTCGA,3.27
23,GGGGCCCCATCGACCTTTGCTCCCGACTCTGCCTAGGGAGATTAGAGTATCGGTCGA,8.88
